# In ChEMBL document CHEMBL4513216, “Probing the Open Global Health Chemical Diversity Library for Multistage-Active Starting Points for Next-Generation Antimalarials” (ACS Infect Dis, 2020):
# Screen size: about 68,000 compounds; about 2,700 (4%) showed an effect of 50% or more. This excerpt belongs to a sample that is enriched for strong results.
# System: Plasmodium berghei
# Assay: Screen against P. berghei liver stage (PbLuc), transformed with Luciferase, at 2uM
# Assay type: functional, HepG2
# Settings: tested at 2 uM
row,Structure (SMILES),INHIBITION [%]
1,COC[C@@H]1CCC[C@@]12CN(Cc1ccco1)CCO2,18.4
2,Nc1ncccc1C(=O)NCc1ccc(Br)cc1,49.69
3,CCCc1nc(C)cc(N2CCNC(C(=O)NCc3cccnc3)C2)n1 (stereo unspecified),19.81
4,Cc1cc(C)cc(N(C)S(=O)(=O)c2cc3c(c(C(=O)O)c2)OCCO3)c1,34.46
5,O[C@@H]1CN(Cc2cnccn2)C[C@H]1Oc1ccccc1,26.14
6,Cc1ccc2[nH]c(-c3cn(C4CCNCC4)nn3)nc2c1C,68.42
7,O=C1NCCCCC1NC(=O)C1(c2ccccc2)CCOCC1 (stereo unspecified),-20.35
8,CN1CC2(CCN(C(=O)c3ccc4c(=O)n(C)cnc4c3)C2)OC1=O (stereo unspecified),52.03
9,CCN(CC)C(=O)c1ccc(COc2ccccc2C#N)o1,9.54
10,Cc1c(F)cccc1CN1CCn2nc(CNC(=O)N(C)C)cc2C1,21.08
11,O=S(=O)(c1cccnc1)N1C[C@H]2CC[C@@H](C1)N(Cc1ccccn1)C2,-3.6
12,CC(=O)N1CCN(c2nc3c(cnn3C(C)(C)C)c(=O)[nH]2)CC1,-12.08
13,c1csc(COC[C@H]2CCC[C@]23CN(Cc2ccoc2)CCO3)n1,36.29
14,O=C(Nc1nccs1)C1CCCN1Cc1ccccn1 (stereo unspecified),12.47
15,CCc1noc(C(C)N2CCN(c3ccc(C#N)cn3)CC2)n1 (stereo unspecified),-30.71
16,COc1cc(NCCCSc2nnc(C)s2)ncn1,-29.43
17,CCN1C(=O)C(c2ccccc2)CC12CCN(c1ncccn1)CC2 (stereo unspecified),30.4
18,O=S(=O)(c1cccnc1)N1CCCCC1CCN1CCOCC1 (stereo unspecified),-13
19,COc1cc(Cl)ccc1CNC(=O)N1CCC(n2cncn2)CC1,70.27

row,Structure (SMILES),INHIBITION [%]
1,O=C(NCCCOCC1CCCO1)c1cccnc1N1CCOCC1 (stereo unspecified),10.49
2,CC(C)C(=O)N1CCC12CCCN(C(=O)c1ccnnc1)C2 (stereo unspecified),-40.36
3,CCOC[C@@H]1CC[C@H]2[C@H](CCN2C(=O)c2ccncc2F)O1,50.61
4,CC(=O)N1CCOC2(CCN(C(=O)C3CC3)CC2)C1,-31.76
5,CN(C)C(=O)c1ccc(NCCNc2ccc3ccccc3n2)nc1,-37.09
6,COCCN(Cc1nc2c(cnn2C)c(=O)[nH]1)C(C)c1ccccc1 (stereo unspecified),68.24
7,Cc1ccc(C(CNCc2ccncc2)N2CCOCC2)s1 (stereo unspecified),-27.89
8,CC(C)NC(=O)[C@@]12CCO[C@@H]1CCN(Cc1ccco1)C2,16.63
9,Cc1cc(NC(=O)NC2CCN(C(C)C)CC2)c2ncccc2c1,-40.76
10,COc1ccnc(N2CCN(C(=O)c3csnn3)CC2)n1,36.66
11,Cc1occc1C(=O)N1CCc2c(CNS(C)(=O)=O)cncc2C1,-15.09
12,CCN(Cc1ccco1)C(=O)Nc1cc(C(F)(F)F)c[nH]c1=O,28.65
13,CC(C)c1ncc(CN2C[C@@H](CN3CCC(O)CC3)[C@@H](CO)C2)cn1,-142.15
14,CC1(CO)COC(Cc2ccc(Cl)cc2)=N1 (stereo unspecified),-6.98
15,Clc1cccc(C2CCN(c3ncnc4c3CCNC4)C2)c1 (stereo unspecified),36.79
16,COc1cccc(N2CCC(N3C[C@@H](NC(C)=O)[C@H](C(C)C)C3)CC2)c1,52.98
17,COc1cccc(C(=O)NCCCN2CCc3ccccc3C2)c1OC,51.32
18,FC(F)(F)CCc1ncnn1-c1ccc2c(c1)OCO2,11.9
19,Cn1cc(CN2C[C@@H]3COC[C@]3(CNC(=O)c3ccsc3)C2)cn1,9.79

row,Structure (SMILES),INHIBITION [%]
1,c1csc(-c2noc(C3CN(Cc4ccc5c(c4)CCO5)C3)n2)c1,35.6
2,Cc1oc(C(=O)O)cc1S(=O)(=O)Nc1ccc(Cl)c(F)c1,56.67
3,CC1CN(Cc2nnsc2Cl)CCN1c1nccs1 (stereo unspecified),24.82
4,COCCCN1C(=O)CC[C@H]2CN(Cc3ncc[nH]3)CC[C@H]21,50.59
5,CCN(CC)C(=O)C1CCCN(CC(=O)Nc2c(C)nn(CC)c2C)C1 (stereo unspecified),23.58
6,CCCn1nccc1S(=O)(=O)N1CCC2(CCCN(C(C)C)C2=O)C1 (stereo unspecified),38.67
7,Cc1cc(C(N)=O)nc(C2(C)CCCN2Cc2cnn(C)c2C)n1 (stereo unspecified),40.31
8,CC(c1ccco1)N(C)C(=O)NCCOc1ccc(C#N)cc1 (stereo unspecified),-6.73
9,COc1cc2cc(C(=O)NCC(=O)O)n(C)c2c(OC)c1OC,16.47
10,CCOC(=O)CNC(=O)N1CCOC(Cc2ccc(OC)cc2)C1 (stereo unspecified),55.66
11,Cn1cnc(S(=O)(=O)NCCN2CCCCCC2=O)c1Cl,3.86
12,CNc1ccc(C)cc1C(=O)N1CCCC2(CCNC2)C1 (stereo unspecified),8.3
13,Cc1cccc(Cc2cc(C)nc(C3CCCNC3)c2)c1 (stereo unspecified),-27.54
14,NC(=O)C(Cc1ccccc1)NS(=O)(=O)Cc1ccccc1F (stereo unspecified),53.13
15,CCOC(C)c1noc(CN(C)C(=O)c2ccncc2)n1 (stereo unspecified),20.14
16,CCC(NC(=O)c1cc(NC(C)=O)ccc1Cl)c1cc(C)ccn1 (stereo unspecified),57.75
17,CCCS(=O)(=O)NCC1OCCc2cn(CC3CCOCC3)nc21 (stereo unspecified),12.95
18,CC(c1nc(C(C)(C)C)no1)N1CCC(N2CCCC2)CC1 (stereo unspecified),4.52
